Screening results (PubChem)
SMARCA2 activ: SMARCA2 function activation, primary screen | MG213 cells, MMTV-luciferase reporter, dexamethasone, overnight | activation, % at 9.1 µM | hit rate 1% among 370,000 | AID 652017; in the data active = activation above about 7.8%;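 also: 0% = vehicle wells and 100% = reference activator wells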
Gli-Sufu block: antagonists of Gli-Sufu signaling; AID 588413; inhibition, % at 5 µM; Sufu-KO-LIGHT fibroblasts, Gli luciferase reporter luminescence; hit rate 0.74% among 340,000;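 active = inhibition above about 55%, limit read from the data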;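 also: 0% = DMSO-treated cells and 100% = wells with medium but no cells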
esBAF inh: SWI/SNF esBAF complex inhibition | mouse ES cells, Bmi1-luciferase knock-in reporter, 24 h; 100% = twice the neutral-well signal | reporter increase, % at 12.5 µM | hit rate 2% among 350,000; in the data active = activation above about 40%; inconclusive = no clear call, values can overlap the other calls;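 also: 0% = median of the plate's neutral control wells and 100% = double that signal; a rise in the Bmi1 reporter signal indicates esBAF inhibition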
Jurkat NFkB inh: inhibitors of the PMA/ionomycin-induced NF-kB reporter in Jurkat cells | hit rate 0.53% among 330,000 | inhibition, % at 4 µM | PMA/ionomycin-induced NF-kB luciferase reporter, luminescence; in the data active = inhibition above about 50%
697 NFkB inh: inhibitors of the PMA/ionomycin-induced NF-kB reporter in 697 B cells; 697 B-cell NF-kB luciferase reporter, 16 h; inhibition, % at 4 µM; hit rate 0.33% among 330,000; in the data active = inhibition above about 35%
Ring1 derepress: confirmation of esBAF inhibitors: Ring1 de-repression in mouse ESCs | shares compounds with esBAF inh | mouse ESC E14, Ring1 mRNA RT-qPCR fold change | fold change at 33 µM | 550 tested, under 10 active;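 active = Ring1 gene expression raised more than 2-fold over untreated cells in both replicates at either tested dose; inconclusive = only one replicate above 2-fold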;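 also: Ring1 transcript normalised to actin housekeeping signal by TaqMan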
esBAF Fgf4 qPCR: confirmation of esBAF inhibitors: Fgf4 repression in mouse ESCs; shares compounds with esBAF inh; mouse ESC E14, Fgf4 mRNA qPCR fold change; hits give low values; Fgf4 expression fold change at 33 µM; hit rate 4% among 550; AID 743177;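 active = Fgf4 expression under 0.8 fold of control in both repeat measurements at one or both tested doses; inconclusive = under 0.8 fold in just a single repeat measurement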;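 also: Fgf4 transcript normalised to actin in duplex TaqMan qPCR; cells exposed to compound for 24 h before lysis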
Bmi1 derepress: confirmation of esBAF inhibitors: Bmi1 de-repression in mouse ESCs; shares compounds with esBAF inh; mouse ESE14 ES cells, Bmi1 mRNA qPCR fold; hits give high values; fold change at 33 µM; 550 tested, under 10 active; AID 743180;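 active = Bmi1 expression fold change above 6 at either tested concentration, seen in replicate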;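 also: higher fold means more Bmi1 de-repression and stronger esBAF inhibition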
A549 cytotox: cytotoxicity in A549 cells. 550 tested, under 10 active. cell viability change % (negative = cytotoxic), % at 25 µM, hits read low. plate reader. shares compounds with esBAF inh. AID 743188; call rule not given here
HepG2 cytotox SP: cytotoxicity in HepG2 cells. shares compounds with esBAF inh. plate reader; hits give low values. activity change, negative = inhibition, % at 25 µM. hit rate 4% among 550. AID 743189; in the data active = activity change below about -50%
HEK293 tox SP: cytotoxicity in HEK293 cells | activity change, negative = inhibition, % at 25 µM, hits read low | shares compounds with esBAF inh | plate reader | hit rate 3% among 550; in the data active = activity change below about -38%, passing the limit was not always enough
* hit, by the source's call; ? = inconclusive; · = no result given. A selection: hits, their analogues and other compounds. The true share with any hit is near 3.3%.

SMILES	SMARCA2 activ	Gli-Sufu block	esBAF inh	Jurkat NFkB inh	697 NFkB inh	Ring1 derepress	esBAF Fgf4 qPCR	Bmi1 derepress	A549 cytotox	HepG2 cytotox SP	HEK293 tox SP
C/C=C/c1ccc([C@@H]2[C@H](CO)N(C(=O)CC)[C@H]2CNC(=O)C2CC2)cc1	·	·	-2	·	·	·	·	·	·	·	·
Fc1cccc(-c2ncc(-c3ccccc3)o2)c1	5	-36	73*	·	·	1.2	0.99	1.7	-6	2	-17
Nc1nc(-c2cccc(F)c2)cs1	3	-37	57*	-8	-18	1.2	?	1.6	0	-4	6
O=C(Cn1c(/C=C/c2ccccc2)nc2ccccc21)Nc1ccc(F)cc1	-1	-10	80*	-22	-16	0.99	1	1.5	7	30	3
CC(=O)Nc1ccc(CNc2nc3cc(-c4ccsc4)sc3c(=O)n2C)cc1	-3	·	78*	·	·	1.6	1.1	1.7	7	-14	-10
O=C1Nc2ccccc2N=C(c2ccc3c(c2)OCO3)C1N(C(=O)c1ccc2ccccc2c1)C1CC1 (configuration not stated)	0	·	105*	·	·	1	1	1.2	-2	33	3
O=C(Nc1cccnc1)c1cccc(S(=O)(=O)N2CCc3ccccc32)c1	-5	2	·	17	-31	·	·	·	·	·	·
COc1cc(/C=C2/C(=N)N3N=C(CC(=O)N4CCOCC4)SC3=NC2=O)ccc1OCc1ccc(F)cc1	0	-27	48*	-56	-12	1.5	0.9	1.3	-7	-9	-10
COc1ccc(F)cc1-c1cc(C(=O)Nc2cccnc2)[nH]n1	0	·	57*	·	·	1.2	1	1.8	-9	-1	-13
CC(=O)n1nc(-c2ccccc2)nc1NCc1ccc(N(C)C)cc1	0	-49	59*	-104	-29	1.1	0.92	1.2	-7	7	-17
Nn1c(-c2cccs2)nc2sc3c(c2c1=O)CCCC3	0	-5	28	-136	-163	·	·	·	·	·	·
COc1ccc(CN(C)C[C@H]2OCCCC[C@@H](C)Oc3ccc(NC(=O)Nc4ccc(OC)cc4)cc3C(=O)N([C@@H](C)CO)C[C@H]2C)cc1	·	·	-3	·	·	·	·	·	·	·	·
COc1ccc(CNc2ncnc3sccc23)cc1OC	-6	30	-9	30	-9	·	·	·	·	·	·
O=C(Nc1ccc2c(c1)COC2=O)c1ccc(Cl)c(Cl)c1	5	-59	75*	-76	-48	1.3	1.1	1	-14	-32	-12
Oc1ccccc1/C=N/N1CCN(c2ccccn2)CC1	5	0	78*	-36	-42	1.1	1.1	1.4	-18	-9	-20
O=C(Cc1ccccn1)c1ccc(Cl)cc1	0	-68	100*	-53	-64	1.2	0.87	1.6	-6	2	-7
O=C(N[C@H]1CC[C@H](CCn2cc(-c3ccc(F)cc3)nn2)O[C@@H]1CO)c1cnccn1	·	·	8	·	·	·	·	·	·	·	·
COc1ccc(-c2cc(C(=O)Nc3cccnc3)no2)cc1OC	6	-85	65*	-56	-16	1.4	?	1.9	-3	-19	1
Cc1cccc(S(=O)(=O)N[C@@H]2CC[C@H](CCNC(=O)CCN3CCCCC3)O[C@@H]2CO)c1	·	·	2	·	·	·	·	·	·	·	·
C=CCNc1nc(Cl)nc(Nc2ccccc2)n1	2	-7	60*	-33	-50	1.2	1	1.1	4	-9	-10
CCC(=O)N1C[C@H](C)[C@@H](OC)CN(C)C(=O)c2ccc(NC(=O)c3cc(C)on3)cc2OC[C@@H]1C	·	·	-6	·	·	·	·	·	·	·	·
O=C(O)c1ccc(N/N=C/c2cccc3nccnc23)cc1	3	-28	65*	-8	-64	1.2	0.85	1.8	-13	-29	6
O=C(Nc1cccc(Cl)c1Cl)c1ccc(-c2ccccc2)cc1	4	-24	74*	-38	-29	1.1	0.95	1.7	3	19	10
C[C@@H]1CN([C@H](C)CO)C(=O)c2cc(NS(=O)(=O)c3cccs3)ccc2O[C@@H](C)CCCCO[C@H]1CN(C)Cc1ccc2c(c1)OCO2	·	·	-5	·	·	·	·	·	·	·	·
